Experimental findings from PMC7862700, “An all-to-all approach to the identification of sequence-specific readers for epigenetic DNA modifications on cytosine” are described below.

What all share (assay): DAPPL (digital affinity profiling via proximity ligation, sequencing); 10 mM Tris-HCl pH 7.5, 50 mM NaCl, 1 mM DTT, 4% glycerol, room temperature, 30 min; GST-TFs on glutathione beads, 16-mer random dsDNA library, 0.1% formaldehyde crosslink after washing; high values mean tight binding
In one assay the target is T1, FEV (Homo sapiens, UniProt Q99581 1-238).
T1 sequence: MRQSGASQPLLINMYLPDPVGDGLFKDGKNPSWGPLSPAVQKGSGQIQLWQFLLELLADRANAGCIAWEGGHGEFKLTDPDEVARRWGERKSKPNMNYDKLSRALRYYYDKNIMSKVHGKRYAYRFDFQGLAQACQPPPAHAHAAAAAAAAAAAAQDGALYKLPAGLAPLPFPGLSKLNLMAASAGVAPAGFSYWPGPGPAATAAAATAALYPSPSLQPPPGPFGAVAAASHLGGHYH
The settings on record: protein: recombinant; tags: N-terminal GST; dsDNA, one strand shown. A digest of the protocol:
(§1)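 Yeast served to express human transcription factors as GST fusions, which were then captured on glutathione beads and labelled with DNA barcodes. Pooled with a tag-only sample, they were incubated with 200 nmole of a 16-mer random double-stranded DNA library for 30 min at room temperature in Tris/NaCl/DTT/glycerol buffer, washed, crosslinked with 0.1% formaldehyde, ligated by proximity, amplified by PCR and sequenced. Dividing each hexamer's read frequency for a factor by its frequency for the tag-only sample gives the binding signal.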

A further assay has as its target ETV5 (Homo sapiens, UniProt P41161 1-510). The following applies: protein: recombinant; tags: N-terminal GST; dsDNA, one strand shown. Summed up: as §1
A further assay concerns the target HSF1 (Homo sapiens, UniProt Q00613 1-529). The settings on record: protein: recombinant; tags: N-terminal GST; chain copies: 3; dsDNA, one strand shown. A digest of the protocol:
as §1

In the next assay the target is T2, SPIC (Homo sapiens, UniProt Q8N5J4 1-248).
T2 sequence: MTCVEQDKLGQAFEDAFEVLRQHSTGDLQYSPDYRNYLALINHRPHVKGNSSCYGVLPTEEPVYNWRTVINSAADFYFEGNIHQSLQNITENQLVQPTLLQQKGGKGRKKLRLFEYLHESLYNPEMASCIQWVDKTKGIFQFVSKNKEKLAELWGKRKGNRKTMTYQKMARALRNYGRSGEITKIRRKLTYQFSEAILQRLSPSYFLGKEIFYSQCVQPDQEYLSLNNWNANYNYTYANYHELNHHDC
The settings on record: protein: recombinant; tags: N-terminal GST; dsDNA, one strand shown. Summed up:
as §1

Another assay addresses ELF4 (Homo sapiens, UniProt Q99607 1-663). The settings on record: protein: recombinant; tags: N-terminal GST; dsDNA, one strand shown. A digest of the protocol:
as §1

In another assay the target is T3, ELK4 (Homo sapiens, UniProt P28324-2 1-405).
T3 sequence: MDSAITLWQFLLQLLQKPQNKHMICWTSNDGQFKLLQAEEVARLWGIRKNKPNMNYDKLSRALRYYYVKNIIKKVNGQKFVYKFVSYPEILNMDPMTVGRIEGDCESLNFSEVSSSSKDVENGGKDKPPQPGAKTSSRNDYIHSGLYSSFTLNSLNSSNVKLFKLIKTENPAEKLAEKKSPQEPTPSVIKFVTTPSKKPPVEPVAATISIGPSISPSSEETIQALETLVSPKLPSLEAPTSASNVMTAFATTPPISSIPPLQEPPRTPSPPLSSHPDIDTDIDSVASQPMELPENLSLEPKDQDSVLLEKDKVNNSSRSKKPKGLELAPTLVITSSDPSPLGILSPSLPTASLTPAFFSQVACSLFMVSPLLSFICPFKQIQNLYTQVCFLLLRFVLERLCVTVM
The following applies: protein: recombinant; tags: N-terminal GST; dsDNA, one strand shown. A digest of the protocol:
as §1

A further assay addresses T4, ETV2 (Homo sapiens, UniProt O00321 1-342).
T4 sequence: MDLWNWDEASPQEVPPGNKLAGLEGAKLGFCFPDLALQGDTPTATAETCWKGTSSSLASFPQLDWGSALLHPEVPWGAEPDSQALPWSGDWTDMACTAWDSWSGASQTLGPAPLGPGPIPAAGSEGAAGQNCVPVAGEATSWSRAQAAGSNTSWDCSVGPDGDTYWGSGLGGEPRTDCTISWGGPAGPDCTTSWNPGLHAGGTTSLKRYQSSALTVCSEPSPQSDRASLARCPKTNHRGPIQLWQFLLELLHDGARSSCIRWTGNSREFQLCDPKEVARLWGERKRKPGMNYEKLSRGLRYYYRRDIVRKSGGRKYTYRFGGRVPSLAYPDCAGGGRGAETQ
The following applies: protein: recombinant; tags: N-terminal GST; dsDNA, one strand shown. A digest of the protocol: as §1

The target of the next assay is T5, ELF3 (Homo sapiens, UniProt P78545 1-371).
T5 sequence: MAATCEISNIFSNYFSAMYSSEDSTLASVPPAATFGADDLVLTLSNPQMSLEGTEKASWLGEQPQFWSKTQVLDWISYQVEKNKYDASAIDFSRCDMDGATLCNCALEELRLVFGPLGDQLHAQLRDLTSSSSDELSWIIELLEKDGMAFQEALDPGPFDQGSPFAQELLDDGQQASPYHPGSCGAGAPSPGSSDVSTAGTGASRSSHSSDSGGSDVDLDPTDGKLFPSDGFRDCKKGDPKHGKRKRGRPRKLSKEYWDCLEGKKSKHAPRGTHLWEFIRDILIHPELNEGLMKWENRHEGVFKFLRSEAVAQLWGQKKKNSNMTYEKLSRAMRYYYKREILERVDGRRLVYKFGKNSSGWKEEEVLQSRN
The settings on record: protein: recombinant; tags: N-terminal GST; dsDNA, one strand shown. A digest of the protocol: as §1

A further assay deals with CRX (Homo sapiens, UniProt O43186 1-299). The following applies: protein: recombinant; tags: N-terminal GST; dsDNA, one strand shown. A digest of the protocol: as §1
For the next assay, the target named is ETV1 (Homo sapiens, UniProt P50549 1-477). The settings on record: protein: recombinant; tags: N-terminal GST; dsDNA, one strand shown. A digest of the protocol:
as §1

ELF4, sequence (Q99607 whole entry): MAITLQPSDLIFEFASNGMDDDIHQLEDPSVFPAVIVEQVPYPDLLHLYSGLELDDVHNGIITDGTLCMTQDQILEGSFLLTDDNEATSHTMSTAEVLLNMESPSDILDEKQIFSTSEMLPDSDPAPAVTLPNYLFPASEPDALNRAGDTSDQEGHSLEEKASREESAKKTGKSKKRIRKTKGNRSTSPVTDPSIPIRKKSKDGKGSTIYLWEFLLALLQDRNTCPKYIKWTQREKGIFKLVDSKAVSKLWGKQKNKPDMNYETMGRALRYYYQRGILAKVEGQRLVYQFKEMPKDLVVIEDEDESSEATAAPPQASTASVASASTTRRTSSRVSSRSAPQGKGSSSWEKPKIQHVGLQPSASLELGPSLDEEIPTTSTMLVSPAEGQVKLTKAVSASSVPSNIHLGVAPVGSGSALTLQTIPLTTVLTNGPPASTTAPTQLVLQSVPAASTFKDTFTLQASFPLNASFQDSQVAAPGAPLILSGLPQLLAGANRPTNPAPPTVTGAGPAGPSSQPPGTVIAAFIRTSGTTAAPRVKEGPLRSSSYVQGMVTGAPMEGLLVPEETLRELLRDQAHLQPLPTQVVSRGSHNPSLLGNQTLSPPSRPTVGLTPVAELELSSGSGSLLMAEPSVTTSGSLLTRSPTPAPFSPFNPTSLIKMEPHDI
ETV5, sequence (P41161 whole entry): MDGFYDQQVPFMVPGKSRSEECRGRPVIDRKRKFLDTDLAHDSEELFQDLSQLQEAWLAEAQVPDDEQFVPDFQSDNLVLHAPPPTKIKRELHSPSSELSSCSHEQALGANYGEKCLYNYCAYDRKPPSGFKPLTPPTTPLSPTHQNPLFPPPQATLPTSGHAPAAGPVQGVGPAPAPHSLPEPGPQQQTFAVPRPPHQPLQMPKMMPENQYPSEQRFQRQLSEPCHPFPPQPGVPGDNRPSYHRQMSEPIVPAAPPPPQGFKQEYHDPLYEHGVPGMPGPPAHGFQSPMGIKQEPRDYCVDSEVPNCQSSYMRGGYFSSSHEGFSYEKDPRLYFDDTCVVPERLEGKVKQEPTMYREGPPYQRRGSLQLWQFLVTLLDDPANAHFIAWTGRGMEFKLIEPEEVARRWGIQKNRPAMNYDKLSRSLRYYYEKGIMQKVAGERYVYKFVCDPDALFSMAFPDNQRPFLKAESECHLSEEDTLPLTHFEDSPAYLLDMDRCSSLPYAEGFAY
CRX, sequence (O43186 whole entry): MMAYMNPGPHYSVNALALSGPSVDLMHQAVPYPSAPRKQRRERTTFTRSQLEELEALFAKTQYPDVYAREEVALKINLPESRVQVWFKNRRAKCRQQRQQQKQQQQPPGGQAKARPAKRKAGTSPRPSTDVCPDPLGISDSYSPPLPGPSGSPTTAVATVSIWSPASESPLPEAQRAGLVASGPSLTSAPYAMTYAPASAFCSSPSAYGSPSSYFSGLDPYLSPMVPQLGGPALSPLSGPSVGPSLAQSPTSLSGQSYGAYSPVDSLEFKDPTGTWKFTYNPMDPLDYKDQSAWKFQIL
HSF1, sequence (Q00613 whole entry): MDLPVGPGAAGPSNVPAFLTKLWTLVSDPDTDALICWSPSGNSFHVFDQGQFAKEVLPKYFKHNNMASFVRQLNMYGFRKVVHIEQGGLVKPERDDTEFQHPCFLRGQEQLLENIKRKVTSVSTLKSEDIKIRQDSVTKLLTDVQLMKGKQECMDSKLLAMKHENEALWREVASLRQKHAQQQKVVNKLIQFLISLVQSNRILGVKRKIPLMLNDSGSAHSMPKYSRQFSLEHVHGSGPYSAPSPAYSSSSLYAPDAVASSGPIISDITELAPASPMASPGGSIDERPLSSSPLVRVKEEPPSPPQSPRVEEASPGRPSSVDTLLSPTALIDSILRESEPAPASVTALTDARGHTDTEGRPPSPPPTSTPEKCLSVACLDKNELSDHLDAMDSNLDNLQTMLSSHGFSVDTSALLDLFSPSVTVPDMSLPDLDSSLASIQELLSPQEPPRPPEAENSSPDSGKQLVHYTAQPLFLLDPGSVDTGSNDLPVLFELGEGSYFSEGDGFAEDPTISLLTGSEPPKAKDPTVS
ETV1, sequence (P50549 whole entry): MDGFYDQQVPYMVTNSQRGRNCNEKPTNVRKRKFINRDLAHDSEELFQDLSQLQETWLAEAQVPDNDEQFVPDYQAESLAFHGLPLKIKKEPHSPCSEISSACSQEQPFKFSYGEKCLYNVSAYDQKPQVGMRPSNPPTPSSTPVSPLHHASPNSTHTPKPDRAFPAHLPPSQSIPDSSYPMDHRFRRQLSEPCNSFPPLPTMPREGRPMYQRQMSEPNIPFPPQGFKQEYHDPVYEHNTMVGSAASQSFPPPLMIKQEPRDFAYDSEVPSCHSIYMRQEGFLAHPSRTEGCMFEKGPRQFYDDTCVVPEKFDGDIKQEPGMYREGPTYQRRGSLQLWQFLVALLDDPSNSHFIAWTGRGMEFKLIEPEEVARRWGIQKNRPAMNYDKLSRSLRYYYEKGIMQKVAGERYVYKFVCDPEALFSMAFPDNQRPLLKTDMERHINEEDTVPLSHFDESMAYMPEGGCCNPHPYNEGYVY

On to AAGTAC, for which the binding signal is 1.52 fold enrichment (6-mer frequency, TF over GST control) with FEV; 1.59 fold enrichment (6-mer frequency, TF over GST control) in the assay with ETV5; 1.29 fold enrichment (6-mer frequency, TF over GST control) in the assay with HSF1; 1.58 fold enrichment (6-mer frequency, TF over GST control) with SPIC; 1.5 fold enrichment (6-mer frequency, TF over GST control) with ELF4; 1.32 fold enrichment (6-mer frequency, TF over GST control) with ELK4. In addition, the binding signal was 1.41 fold enrichment (6-mer frequency, TF over GST control) with ETV2; 1.68 fold enrichment (6-mer frequency, TF over GST control) with ELF3; 1.34 fold enrichment (6-mer frequency, TF over GST control) in the assay with CRX; 1.49 fold enrichment (6-mer frequency, TF over GST control) with ETV1.
Regarding CCTAAA, the binding signal in the assay with FEV was 1.27 fold enrichment (6-mer frequency, TF over GST control); with ETV5, 1.33 fold enrichment (6-mer frequency, TF over GST control); in the assay with HSF1, 1.37 fold enrichment (6-mer frequency, TF over GST control); in the assay with SPIC, 1.32 fold enrichment (6-mer frequency, TF over GST control); with ELF4 it was 1.35 fold enrichment (6-mer frequency, TF over GST control); with ELK4, 1.29 fold enrichment (6-mer frequency, TF over GST control). Further, the binding signal is 1.25 fold enrichment (6-mer frequency, TF over GST control) with ETV2; 1.4 fold enrichment (6-mer frequency, TF over GST control) with ELF3; 1.61 fold enrichment (6-mer frequency, TF over GST control) with CRX; 1.31 fold enrichment (6-mer frequency, TF over GST control) with ETV1.
As to AATATG, the binding signal in the assay with FEV is 1.12 fold enrichment (6-mer frequency, TF over GST control); in the assay with ETV5, 1.2 fold enrichment (6-mer frequency, TF over GST control); with HSF1, 1.12 fold enrichment (6-mer frequency, TF over GST control); with SPIC it was 1.28 fold enrichment (6-mer frequency, TF over GST control); in the assay with ELF4, 1.16 fold enrichment (6-mer frequency, TF over GST control); with ELK4, 1.18 fold enrichment (6-mer frequency, TF over GST control). The binding signal is 1.07 fold enrichment (6-mer frequency, TF over GST control) with ETV2; 1.21 fold enrichment (6-mer frequency, TF over GST control) with ELF3; 1.1 fold enrichment (6-mer frequency, TF over GST control) in the assay with CRX; 1.13 fold enrichment (6-mer frequency, TF over GST control) with ETV1.
For the sequence GATGGC, the binding signal with FEV is 1.33 fold enrichment (6-mer frequency, TF over GST control); in the assay with ETV5 it was 1.26 fold enrichment (6-mer frequency, TF over GST control); with HSF1, 1.1 fold enrichment (6-mer frequency, TF over GST control); in the assay with SPIC it was 1.45 fold enrichment (6-mer frequency, TF over GST control); in the assay with ELF4, 1.4 fold enrichment (6-mer frequency, TF over GST control); with ELK4, 1.3 fold enrichment (6-mer frequency, TF over GST control). For the same sequence, the binding signal with ETV2 was 1.21 fold enrichment (6-mer frequency, TF over GST control); with ELF3, 1.47 fold enrichment (6-mer frequency, TF over GST control); in the assay with CRX it was 1.11 fold enrichment (6-mer frequency, TF over GST control); with ETV1 it was 1.31 fold enrichment (6-mer frequency, TF over GST control).
Regarding TCACCA, the binding signal is 1.16 fold enrichment (6-mer frequency, TF over GST control) in the assay with FEV; 1.12 fold enrichment (6-mer frequency, TF over GST control) with ETV5; 1.01 fold enrichment (6-mer frequency, TF over GST control) with HSF1; 1.19 fold enrichment (6-mer frequency, TF over GST control) with SPIC; 1.25 fold enrichment (6-mer frequency, TF over GST control) with ELF4; 1.21 fold enrichment (6-mer frequency, TF over GST control) in the assay with ELK4. Besides, the binding signal in the assay with ETV2 was 1.32 fold enrichment (6-mer frequency, TF over GST control); with ELF3, 1.39 fold enrichment (6-mer frequency, TF over GST control); with CRX, 1.04 fold enrichment (6-mer frequency, TF over GST control); in the assay with ETV1, 1.13 fold enrichment (6-mer frequency, TF over GST control).
As to TAGTAC, the binding signal with FEV is 1.16 fold enrichment (6-mer frequency, TF over GST control); with ETV5, 1.14 fold enrichment (6-mer frequency, TF over GST control); with HSF1 it was 1.25 fold enrichment (6-mer frequency, TF over GST control); in the assay with SPIC, 1.27 fold enrichment (6-mer frequency, TF over GST control); in the assay with ELF4 it was 1.15 fold enrichment (6-mer frequency, TF over GST control); with ELK4, 1.16 fold enrichment (6-mer frequency, TF over GST control). Besides, the binding signal is 1.06 fold enrichment (6-mer frequency, TF over GST control) in the assay with ETV2; 1.14 fold enrichment (6-mer frequency, TF over GST control) with ELF3; 1.29 fold enrichment (6-mer frequency, TF over GST control) with CRX; 1.14 fold enrichment (6-mer frequency, TF over GST control) with ETV1.
GATGTA: the binding signal is 1.4 fold enrichment (6-mer frequency, TF over GST control) in the assay with FEV; 1.37 fold enrichment (6-mer frequency, TF over GST control) with ETV5; 1.01 fold enrichment (6-mer frequency, TF over GST control) in the assay with HSF1; 1.12 fold enrichment (6-mer frequency, TF over GST control) with SPIC; 1.33 fold enrichment (6-mer frequency, TF over GST control) with ELF4; 1.28 fold enrichment (6-mer frequency, TF over GST control) in the assay with ELK4. In addition, the binding signal with ETV2 was 1.18 fold enrichment (6-mer frequency, TF over GST control); with ELF3 it was 1.53 fold enrichment (6-mer frequency, TF over GST control); with CRX it was 1.06 fold enrichment (6-mer frequency, TF over GST control); in the assay with ETV1, 1.33 fold enrichment (6-mer frequency, TF over GST control).
